# Reference: article PMC11062922 (Nature Chemical Biology, 2023)
# Read-outs that look alike come from different tables or passages of the source.
# Tests used:
# Design in all cases: species or system human, MV4-11 + K-562 + COLO205 + SK-N-BE2 + OVCAR-8
# ULK1 = conditions: read-out: apparent Kd, n = 1
# PIK3C3 = conditions: read-out: apparent Kd, n = 1
# MAP4K2 = conditions: read-out: apparent Kd, n = 1
# PAK4 = conditions: read-out: apparent Kd, compound concentrations: 100 nM and 1000 nM (sheet 'Samples'), n = 1
# PIP4K2C = conditions: read-out: apparent Kd, n = 1
# VDAC3 = conditions: read-out: apparent Kd, n = 1
# CSNK1G1 = conditions: read-out: apparent Kd, compound concentrations: 100 nM and 1000 nM (sheet 'Samples'), n = 1
# STRADA = conditions: read-out: apparent Kd, compound concentrations: 100 nM and 1000 nM (sheet 'Samples'), n = 1
# ATM = conditions: read-out: apparent Kd, compound concentrations: 100 nM and 1000 nM (sheet 'Samples'), n = 1
# FER = conditions: read-out: apparent Kd; compound concentrations: 100 nM and 1000 nM (sheet 'Samples'), CATDS: 1.87753699623531E-2; n = 1
# GRK6 = conditions: read-out: apparent Kd, compound concentrations: 100 nM and 1000 nM (sheet 'Samples'), n = 1
# MELK = conditions: read-out: apparent Kd, n = 1
# MYLK3 = conditions: read-out: apparent Kd, n = 1
# PRKX;PRKY = conditions: read-out: apparent Kd, compound concentrations: 100 nM and 1000 nM (sheet 'Samples'), n = 1
# RPS6KA6 = conditions: read-out: apparent Kd; compound concentrations: 100 nM and 1000 nM (sheet 'Samples'), CATDS: 1.4576364077707399E-2; n = 1
# CDK6 = conditions: read-out: apparent Kd; compound concentrations: 100 nM and 1000 nM (sheet 'Samples'), CATDS: 3.7997833467257401E-2; n = 1
# ILK = conditions: read-out: apparent Kd; compound concentrations: 100 nM and 1000 nM (sheet 'Samples'), CATDS: 4.6551408852927599E-2; n = 1
# IKBKE = conditions: read-out: apparent Kd, n = 1
# CSNK1E = conditions: read-out: apparent Kd; compound concentrations:100 nM and 1000 nM (sheet 'Samples'); n = 1
# MAP3K1 = conditions: read-out: apparent Kd; compound concentrations: 100 nM and 1000 nM (sheet 'Samples'), CATDS: 0.17625774536474501; n = 1
# [1] = compound concentrations:100 nM and 1000 nM (sheet 'Samples')
smiles,measurement,setting,value
CN1C(=O)c2ccccc2N(C)c2nc(Nc3cnn(C4CCNCC4)c3)ncc21 [XMD-17-51],potency estimated from few doses,"ULK1; compound concentrations: 100 nM and 1000 nM (sheet 'Samples'), CATDS: 5.3093581497725799E-2",45.5 nM
CCc1nc(-c2cccc(N(C)S(=O)(=O)c3ccccc3)c2)c(-c2ccnc(Nc3ccc(N4CCN(C(C)=O)CC4)nc3)n2)s1 [GSK1645895A],potency estimated from few doses,"PIK3C3; compound concentrations: 100 nM and 1000 nM (sheet 'Samples'), CATDS: 0.15936807020930999",1340 nM
Cc1cccc(Nc2nc(NCCN)ncc2C(N)=O)c1 [GSK1292139B],potency estimated from few doses,"MAP4K2; compound concentrations: 100 nM and 1000 nM (sheet 'Samples'), CATDS: 7.8363425236556997E-2",1110 nM
same,potency estimated from few doses,PAK4; CATDS: 9.0340207585202004E-2,778 nM
CS(=O)(=O)Cc1ccc(Nc2nccc(-c3c(-c4cccc(NC(=O)C5CCCCC5)c4)nn4ncccc34)n2)cc1 [GSK350559A],potency estimated from few doses,MAP4K2; [1],1890 nM
same,potency estimated from few doses,PIP4K2C; [1],136 nM
same,potency estimated from few doses,VDAC3; [1],2030 nM
CS(=O)(=O)CCNCc1ccc(-c2ccc3ncnc(Nc4ccc(OCc5cccc(F)c5)c(C(F)(F)F)c4)c3c2)o1 [GW576484X],potency estimated from few doses,CSNK1G1; CATDS: 5.4638885824274799E-2,1620 nM
same,potency estimated from few doses,STRADA; CATDS: 5.2854601863181902E-2,1740 nM
O=C1N=C(NCc2cccs2)SC1Cc1ccc2ncccc2c1 (stereo not shown) [RO4629078-000],potency estimated from few doses,ATM; CATDS: 2.5456508312119999E-2,123 nM
same,potency estimated from few doses,FER,195 nM
same,potency estimated from few doses,GRK6; CATDS: 8.7219841617169405E-3,974 nM
same,potency estimated from few doses,"MELK; compound concentrations: 100 nM and 1000 nM (sheet 'Samples'), CATDS: 7.0296492391178304E-3",2190 nM
same,potency estimated from few doses,"MYLK3; compound concentrations: 100 nM and 1000 nM (sheet 'Samples'), CATDS: 7.0392832090842503E-3",2170 nM
same,potency estimated from few doses,PAK4; CATDS: 1.27068399594295E-2,391 nM
same,potency estimated from few doses,"PIP4K2C; compound concentrations: 100 nM and 1000 nM (sheet 'Samples'), CATDS: 1.8402634239812199E-2",201 nM
same,potency estimated from few doses,PRKX;PRKY; CATDS: 7.8908157683285005E-3,1350 nM
same,potency estimated from few doses,RPS6KA6,301 nM
same,potency estimated from few doses,"ULK1; compound concentrations: 100 nM and 1000 nM (sheet 'Samples'), CATDS: 1.26661320847058E-2",394 nM
Cl.Cl.Cl.c1ccc(Oc2ccc(Nc3ccnc4cc(-c5ccc(CN6CCNCC6)o5)ccc34)cc2)nc1.c1ccc(Oc2ccc(Nc3ccnc4cc(-c5ccc(CN6CCNCC6)o5)ccc34)cc2)nc1 [GW567142A],potency estimated from few doses,GRK6; CATDS: 1.87269868098595E-2,1430 nM
same,potency estimated from few doses,"MYLK3; compound concentrations: 100 nM and 1000 nM (sheet 'Samples'), CATDS: 1.6491067951183699E-2",2320 nM
same,potency estimated from few doses,"VDAC3; compound concentrations: 100 nM and 1000 nM (sheet 'Samples'), CATDS: 1.74915256837203E-2",1830 nM
COc1ccc(Nc2nccc(N3CCC(NC(=O)Nc4ccc5c(c4)OCO5)C3)n2)cc1 (stereo not shown) [GSK1379745A],potency estimated from few doses,CDK6,1680 nM
same,potency estimated from few doses,CSNK1G1; CATDS: 3.8833809861808503E-2,1600 nM
same,potency estimated from few doses,ILK,1110 nM
same,potency estimated from few doses,STRADA; CATDS: 3.4015058114393301E-2,2210 nM
CCn1cc(-c2ccnc3[nH]c(-c4cccc(CN(C)C)c4)cc23)c(-c2ccc(NC(=O)N(C)C)cc2)n1 [GSK1070916],potency estimated from few doses,IKBKE; [1],1960 nM
same,potency estimated from few doses,PIK3C3; [1],1500 nM
O=C1N=C(NCc2ccccc2)S/C1=C\c1ccc2ncccc2c1 [RO4442080-000],potency estimated from few doses,"MYLK3; compound concentrations: 100 nM and 1000 nM (sheet 'Samples'), CATDS: 7.9842207059825906E-2",1930 nM
same,potency estimated from few doses,PRKX;PRKY; CATDS: 0.10891085030607001,835 nM
O=C1N=C(NCC(CO)c2ccccc2)S/C1=C\c1ccc2ncccc2c1 (stereo not shown) [RO4582641-000],potency estimated from few doses,PRKX;PRKY; CATDS: 6.1310776599809498E-2,1910 nM
COc1ccc(CNC(=O)NC2CCN(c3ccnc(Nc4cc(OC)c(OC)c(OC)c4)n3)C2)cc1 (stereo not shown) [GSK1379748A],potency estimated from few doses,"PIP4K2C; compound concentrations: 100 nM and 1000 nM (sheet 'Samples'), CATDS: 0.31006537475482299",2120 nM
CC(C)c1cc(-c2ccc3c(N)n[nH]c3c2)nc(N)n1 [GSK2250882A],potency estimated from few doses,MELK; [1],1300 nM
Fc1ccc(-c2c(-c3ccncc3)[nH]c3nccnc23)cc1 [RO1155697-000],potency estimated from few doses,CSNK1E,52.8 nM
same,potency estimated from few doses,ULK1; [1],1520 nM
COc1cccc(-n2cnc3c(N/N=C/c4ccncc4)ncnc32)c1 [GW813360X],potency estimated from few doses,MAP3K1,1040 nM
O=S(=O)(CCOCc1ccc(-c2ccc3ncnc(Nc4ccc(OCc5cccc(F)c5)c(Cl)c4)c3c2)o1)c1ccccc1 [GW615311X],potency estimated from few doses,ATM; CATDS: 0.104410485471121,179 nM
same,potency estimated from few doses,"IKBKE; compound concentrations: 100 nM and 1000 nM (sheet 'Samples'), CATDS: 3.0296968888376598E-2",1150 nM
COc1cc(/C=N/Nc2ncnc3[nH]ncc23)ccc1O [GW578748X],potency estimated from few doses,MELK; [1],2390 nM
same,potency estimated from few doses,MYLK3; [1],2040 nM
